Results published in the supplement of paper PMC11172423.
Values without a mark were called inactive.

test system: Falciformispora senegalensis CBS197.79; assay: growth relative to untreated control; higher = less inhibition, active = 20 or less; conditions: 25 µM
Summary of the method: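 Viability readout used either MTS (2 h, 490 nm) or resazurin (600 nm). Before this, hyphal fragments of M. mycetomatis MM55 or F. senegalensis CBS197.79 in colourless RPMI 1640 with L-glutamine and MOPS (68–72% transmission at 660 nm) had been exposed in 96-well plates to compound at 100 or 25 µM for 7 days at 37 °C. Growth denotes metabolic activity relative to the untreated growth control, with a medium-plus-dye blank subtracted from both.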

Row | Structure (SMILES) | growth
1 | CC(C)(C)Cn1c(N)nc2ccc(-c3[nH]c(C(C)(C)C)nc3-c3ccc(F)cc3)nc21 | 100%
2 | CN(C)CCN1CCCN(c2ccnc3ccsc23)CC1 | 90.2%
3 | Fc1ccc([C@@H]2CCNC[C@H]2COc2ccc3c(c2)OCO3)cc1 | 101%
4 | O=C(Nc1ncccc1O)c1ccc(S(=O)(=O)NCCc2cccs2)cc1 | 88.7%
5 | CN1CCC[C@@H]1CCO[C@](C)(c1ccccc1)c1ccc(Cl)cc1 | 17.9% (active)
6 | CCc1nn2c(Nc3ccncc3)cc(C)nc2c1-c1ccccc1 | 88.3%
7 | O=C(Nc1ncccc1O)c1ccc(Cn2cccn2)cc1 | 87.3%
8 | CNCc1[cH-]ccc1CNc1ccnc2cc(Cl)ccc12.[Fe+2].c1cc[cH-]c1 | 10.2% (active)
9 | CCCCOC(=O)c1c(C)cnc2ccccc12 | 90.5%
10 | COC(=O)C1=C(C)NC(C)=C(C(=O)OC)C1c1ccccc1[N+](=O)[O-] | 98.9%
11 | Cc1cc2ncc(C(=O)NCC(C)(C)NCC(=O)N3CCC[C@H]3C#N)cn2n1 | 105%
12 | CC(C)(C)[S@@](=O)N1Cc2cc(C(=O)NCCc3ccncc3)nc(-c3cccc(-c4ccccc4)c3)c2[C@H]1CCO | 82.6%
13 | CC(C)(C)Nc1ncc2nc(Nc3cccc(C(F)(F)F)c3)n(CC3CCNCC3)c2n1 | 92.9%
14 | O=c1[nH]ccc2nc(N[C@@H]3CCNC3)nc(Nc3ccc4c(c3)S(=O)(=O)CC4)c12 | 90.7%
15 | CCOC(=O)N1CCC(=C2c3ccc(Cl)cc3CCc3cccnc32)CC1 | 106%
16 | COC(=O)N[C@H](C(=O)N[C@@H](Cc1ccccc1)[C@@H](O)CN(Cc1ccc(-c2ccccn2)cc1)NC(=O)[C@@H](NC(=O)OC)C(C)(C)C)C(C)(C)C | 114%
17 | COc1ccc(-c2ccc3c(-c4ccc(F)cc4)cnc(N)c3c2)cn1 | 94.3%
18 | Cn1nc(-c2cccc(CNC3CCc4ccc(O)cc43)c2)c2cnc(NC3CCCC3)nc21 (stereo not given) | 18% (active)

Row | Structure (SMILES) | growth
19 | COc1ccc(Cl)cc1-c1nc(C(=O)NCCN2CCCCC2)c(C(C)C)s1 | 94.5%
20 | CN(C)CCCN1c2ccccc2CCc2ccc(Cl)cc21 | 51.5%
21 | CCOc1ccccc1NC(=O)Cn1c(=O)n(Cc2ccccc2)c(=O)c2c(C)c(C(=O)N(C)C)sc21 | 92.1%
22 | Oc1ccccc1CCNC1CCc2ccc(F)cc21 (stereo not given) | 107%
23 | CC[C@@H]([C@H](C)O)n1ncn(-c2ccc(N3CCN(c4ccc(OC[C@@H]5CO[C@@](Cn6cncn6)(c6ccc(F)cc6F)C5)cc4)CC3)cc2)c1=O | 25.2%
24 | CC(C)(C)Nc1ncc2nc(Nc3cc(Cl)cc(C(F)(F)F)c3)n([C@H]3C[C@H](N)C3)c2n1 | 50.9%
25 | O=c1[nH]c2ccccc2n1CCCN1CCN(C(c2ccccc2)c2ccccc2)CC1 | 103%
26 | CCCCc1nc(Cl)c(CO)n1Cc1ccc(-c2ccccc2-c2nn[nH]n2)cc1 | 105%
27 | COCC[C@H](NC(=O)c1cc2ccc(C(F)(F)F)cc2[nH]1)c1ccccc1 | 95.1%
28 | CC[C@H](C)[C@H]1O[C@]2(C=C[C@@H]1C)C[C@@H]1C[C@@H](C/C=C(\C)[C@@H](O[C@H]3C[C@H](OC)[C@@H](O[C@H]4C[C@H](OC)[C@H](NC(C)=O)[C@H](C)O4)[C@H](C)O3)[C@@H](C)/C=C/C=C3\CO[C@@H]4[C@H](O)C(C)=C[C@@H](C(=O)O1)[C@]34O)O2 | 101%
29 | NS(=O)(=O)OC[C@@H]1C[C@@H](n2ccc3c(N[C@H]4CCc5ccccc54)ncnc32)C[C@@H]1O | 112%
30 | CC(C)Nc1cccnc1N1CCN(C(=O)c2cc3cc(NS(C)(=O)=O)ccc3[nH]2)CC1 | 101%
31 | CO[C@H]1C[C@H](O[C@@H]2/C(C)=C/C[C@@H]3C[C@@H](C[C@]4(CC[C@H](C)[C@@H](C5CCCCC5)O4)O3)OC(=O)[C@@H]3C=C(C)/C(=N/O)[C@H]4OC/C(=C\C=C\[C@@H]2C)[C@]43O)O[C@@H](C)[C@@H]1O | 97.5%
32 | Cc1ccc(C(=O)Nc2ccc(CN3CCN(C)CC3)c(C(F)(F)F)c2)cc1C#Cc1cnc2cccnn12 | 20.7%
33 | CCN1CCN(C2CCN(C(=O)COc3ccc(-c4ccccc4F)cc3)CC2)CC1 | 99.8%
34 | Cc1ccc(Cl)cc1NC(=O)c1c(-c2ccccc2Cl)noc1C | 79.7%
35 | CN(C)c1ncc2nc(Nc3cc(Cl)cc(C(F)(F)F)c3)n(C3CCNCC3)c2n1 | 102%

same assay, conditions: 100 µM

Row | Structure (SMILES) | growth
36 | CC(C)(C)Cn1c(N)nc2ccc(-c3[nH]c(C(C)(C)C)nc3-c3ccc(F)cc3)nc21 | 55%
37 | CN(C)CCN1CCCN(c2ccnc3ccsc23)CC1 | 99.7%
38 | Fc1ccc([C@@H]2CCNC[C@H]2COc2ccc3c(c2)OCO3)cc1 | 15.3% (active)
39 | O=C(Nc1ncccc1O)c1ccc(S(=O)(=O)NCCc2cccs2)cc1 | 88.7%
40 | CN1CCC[C@@H]1CCO[C@](C)(c1ccccc1)c1ccc(Cl)cc1 | 13.7% (active)
41 | CCc1nn2c(Nc3ccncc3)cc(C)nc2c1-c1ccccc1 | 92.6%
42 | O=C(Nc1ncccc1O)c1ccc(Cn2cccn2)cc1 | 86.4%
43 | CNCc1[cH-]ccc1CNc1ccnc2cc(Cl)ccc12.[Fe+2].c1cc[cH-]c1 | 14.6% (active)
44 | CCCCOC(=O)c1c(C)cnc2ccccc12 | 98.7%
45 | COC(=O)C1=C(C)NC(C)=C(C(=O)OC)C1c1ccccc1[N+](=O)[O-] | 41.1%
46 | Cc1cc2ncc(C(=O)NCC(C)(C)NCC(=O)N3CCC[C@H]3C#N)cn2n1 | 102%
47 | CC(C)(C)[S@@](=O)N1Cc2cc(C(=O)NCCc3ccncc3)nc(-c3cccc(-c4ccccc4)c3)c2[C@H]1CCO | 102%
48 | CC(C)(C)Nc1ncc2nc(Nc3cccc(C(F)(F)F)c3)n(CC3CCNCC3)c2n1 | 97.2%
49 | O=c1[nH]ccc2nc(N[C@@H]3CCNC3)nc(Nc3ccc4c(c3)S(=O)(=O)CC4)c12 | 113%
50 | CCOC(=O)N1CCC(=C2c3ccc(Cl)cc3CCc3cccnc32)CC1 | 104%
51 | COC(=O)N[C@H](C(=O)N[C@@H](Cc1ccccc1)[C@@H](O)CN(Cc1ccc(-c2ccccn2)cc1)NC(=O)[C@@H](NC(=O)OC)C(C)(C)C)C(C)(C)C | 108%
52 | COc1ccc(-c2ccc3c(-c4ccc(F)cc4)cnc(N)c3c2)cn1 | 75.2%
53 | Cn1nc(-c2cccc(CNC3CCc4ccc(O)cc43)c2)c2cnc(NC3CCCC3)nc21 (stereo not given) | 21.3%

Row | Structure (SMILES) | growth
54 | COc1ccc(Cl)cc1-c1nc(C(=O)NCCN2CCCCC2)c(C(C)C)s1 | 77.6%
55 | CN(C)CCCN1c2ccccc2CCc2ccc(Cl)cc21 | 12.5% (active)
56 | CCOc1ccccc1NC(=O)Cn1c(=O)n(Cc2ccccc2)c(=O)c2c(C)c(C(=O)N(C)C)sc21 | 108%
57 | Oc1ccccc1CCNC1CCc2ccc(F)cc21 (stereo not given) | 115%
58 | CC[C@@H]([C@H](C)O)n1ncn(-c2ccc(N3CCN(c4ccc(OC[C@@H]5CO[C@@](Cn6cncn6)(c6ccc(F)cc6F)C5)cc4)CC3)cc2)c1=O | 24.1%
59 | CC(C)(C)Nc1ncc2nc(Nc3cc(Cl)cc(C(F)(F)F)c3)n([C@H]3C[C@H](N)C3)c2n1 | 11.3% (active)
60 | O=c1[nH]c2ccccc2n1CCCN1CCN(C(c2ccccc2)c2ccccc2)CC1 | 28.7%
61 | CCCCc1nc(Cl)c(CO)n1Cc1ccc(-c2ccccc2-c2nn[nH]n2)cc1 | 105%
62 | COCC[C@H](NC(=O)c1cc2ccc(C(F)(F)F)cc2[nH]1)c1ccccc1 | 92.9%
63 | CC[C@H](C)[C@H]1O[C@]2(C=C[C@@H]1C)C[C@@H]1C[C@@H](C/C=C(\C)[C@@H](O[C@H]3C[C@H](OC)[C@@H](O[C@H]4C[C@H](OC)[C@H](NC(C)=O)[C@H](C)O4)[C@H](C)O3)[C@@H](C)/C=C/C=C3\CO[C@@H]4[C@H](O)C(C)=C[C@@H](C(=O)O1)[C@]34O)O2 | 91.4%
64 | NS(=O)(=O)OC[C@@H]1C[C@@H](n2ccc3c(N[C@H]4CCc5ccccc54)ncnc32)C[C@@H]1O | 101%
65 | CC(C)Nc1cccnc1N1CCN(C(=O)c2cc3cc(NS(C)(=O)=O)ccc3[nH]2)CC1 | 96.5%
66 | CO[C@H]1C[C@H](O[C@@H]2/C(C)=C/C[C@@H]3C[C@@H](C[C@]4(CC[C@H](C)[C@@H](C5CCCCC5)O4)O3)OC(=O)[C@@H]3C=C(C)/C(=N/O)[C@H]4OC/C(=C\C=C\[C@@H]2C)[C@]43O)O[C@@H](C)[C@@H]1O | 89.3%
67 | Cc1ccc(C(=O)Nc2ccc(CN3CCN(C)CC3)c(C(F)(F)F)c2)cc1C#Cc1cnc2cccnn12 | -2.57% (active)
68 | CCN1CCN(C2CCN(C(=O)COc3ccc(-c4ccccc4F)cc3)CC2)CC1 | 6% (active)
69 | Cc1ccc(Cl)cc1NC(=O)c1c(-c2ccccc2Cl)noc1C | 80.1%
70 | CN(C)c1ncc2nc(Nc3cc(Cl)cc(C(F)(F)F)c3)n(C3CCNCC3)c2n1 | 99.5%
